# Compound activity: PubChem BioAssay, several laboratories
# Sampled rows, rich in hits. Any-hit rate of the full collection: about 5.9%.
# rCAG binder – molecules binding r(CAG) RNA repeats; r(CAG) RNA repeat, TO-PRO-1 dye displacement fluorescence; inhibition, % at 3 µM; actives 1.3% (n = 370,000); AID 651821;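 active = inhibition above the plate cutoff, the mean of all test compounds on that plate plus 3 SD, cut at about 35% in these data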;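 also: 0% = DMSO alone and 100% = 100 µM mitoxantrone as full dye displacement; higher means more dye released from RNA so lower well fluorescence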
# Rtt109 Vps75 – blocks Candida albicans Rtt109/Vps75 acetyltransferase activity; inhibition, % at 34.9 µM; AID 540336; purified Rtt109/Vps75, ThioGlo CoA-SH fluorescence, 4 h; actives 0.16% (n = 330,000);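 active = inhibition of at least 50% in every replicate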
# ALR inh – human ALR oxidase inhibition via reduced H2O2; inhibition, % (no concentration beside the values); P55789; AID 485317; actives 3.8% (n = 290,000); purified ALR, DTT oxidation, H2O2 HRP-luminol luminescence;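 active = mean replicate inhibition above about 79%, with every replicate also reaching it, limit read from the data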
# Target sequence (P55789 whole entry, looked up): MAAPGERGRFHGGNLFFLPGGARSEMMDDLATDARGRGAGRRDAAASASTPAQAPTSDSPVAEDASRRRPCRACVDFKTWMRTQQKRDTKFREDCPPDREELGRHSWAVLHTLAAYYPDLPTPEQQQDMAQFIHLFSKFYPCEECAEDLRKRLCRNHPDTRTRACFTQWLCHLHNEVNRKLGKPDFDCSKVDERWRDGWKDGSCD
# ABHD5-PLIN5 inh – ABHD5-PLIN5 protein interaction inhibition; Q00G26+Q8WTS1; actives 0.78% (n = 360,000); Split G. princeps luciferase complementation, luminescence, 4 h; inhibition, % at 4 µM; AID 602281;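 active = inhibition above the mean inhibition across every tested compound plus 3 SD, cut at about 22% in these data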;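 also: 0% = DMSO only wells and the 100% control is not disclosed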
# LANA-H2A inh – blocks KSHV LANA binding to histone H2A/H2B; cell-free LANA-H2A/H2B peptide, fluorescence polarization; inhibition, % (concentration not given with the values); actives 0.6% (n = 320,000); in the data active = inhibition mostly above about 10%, no sharp cut-off; inactive = mostly below about 6.7%
# PRMT1 inh – blocks human protein arginine methyltransferase 1; Q99873; recombinant PRMT1, activity-based probe fluorescence polarization; inhibition, % at 2.79 µM; actives 1.3% (n = 370,000); AID 652257;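 active = inhibition above about 21% made by adding two undisclosed values, limit read from the data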
# Target sequence (Q99873 whole entry, looked up): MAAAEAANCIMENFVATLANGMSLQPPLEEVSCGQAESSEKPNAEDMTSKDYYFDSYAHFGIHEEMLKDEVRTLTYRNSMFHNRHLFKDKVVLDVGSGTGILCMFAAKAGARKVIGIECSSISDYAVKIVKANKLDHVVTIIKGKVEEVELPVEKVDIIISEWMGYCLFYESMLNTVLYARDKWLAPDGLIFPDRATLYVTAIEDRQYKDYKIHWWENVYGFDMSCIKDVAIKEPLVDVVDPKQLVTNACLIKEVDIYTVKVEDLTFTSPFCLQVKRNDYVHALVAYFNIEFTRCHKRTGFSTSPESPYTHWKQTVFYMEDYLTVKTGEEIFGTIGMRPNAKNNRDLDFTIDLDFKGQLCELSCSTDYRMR
# Starred values were filed as active, the others as inactive; . = no result given; ! = not active in a repeat.
SMILES,rCAG binder,Rtt109 Vps75,ALR inh,ABHD5-PLIN5 inh,LANA-H2A inh,PRMT1 inh
Cc1cnc(NC(=O)CSCc2c(C)noc2C)s1,0,-9,-13,-4,0,-3
CCOc1ccc(N(CC(=O)Nc2cccc(Br)c2)S(C)(=O)=O)cc1,2,1,-17,-3,36*,1
Cc1noc(NS(=O)(=O)c2ccc(NC(=O)c3cnc4n(c3=O)CCS4)cc2)c1C,20,18,99*,-5,-4,7
COCCN1Cc2cc(C(=O)OC)c3c(c2C1=O)c1cc(OC)ccc1n3S(=O)(=O)c1ccc(F)cc1,8,.,.,.,.,2
COC(=O)[C@]12C[C@H](CC(=O)N3CCCC3)C(=O)N(CCc3ccc(OC)c(OC)c3)C1=C[C@H](C(C)C)O[C@@H]2C1CC1,-2,.,.,.,.,4
CN(C(=O)CSc1nc2ccccc2s1)c1c(N)n(Cc2ccccc2)c(=O)[nH]c1=O,2,26,99*,4,0,19
Cn1c(/C(C#N)=C/c2ccc(O)cc2)nc2ccccc21,3,3,99*,-1,-5,-1
CN(C)c1ccc(C(=O)Nc2nc3c(s2)CCCC3)cc1,4,10,96*,-4,1,3
O=C(NCCCc1ccccc1)[C@H](Cc1c[nH]c2ccccc12)NC1(C(=O)NCCc2c[nH]c3ccccc23)CCC1,.,.,.,.,.,-2
Cc1ccc(NC2=C(Cl)C(=O)OC2OC(=O)c2ccco2)cc1C (centres undefined),7,0,91*,7,-2,0
CCN(CC)C(=O)CC[C@H]1CC[C@]2(CCCN(Cc3cccs3)C2)O1,-2,.,.,.,.,-2
CSC(=Nc1ccccc1)C1=C(O)COC1=O,-1,-3,97*,9,-3,-2
CCCCN1/C(=C/c2ccc3ccccc3[n+]2CC)Sc2ccccc21,.,33,.,9,.,.
O=C1c2cccc([N+](=O)[O-])c2C(=O)N1C1CCCCC1,-4,-5,98*,-2,-6,2
C[C@@H](CN1CCC[C@H]1CN1C(N)=NC[C@@H]1Cc1ccccc1)N1C[C@@H](Cc2ccccc2)N(CCc2ccc(Cl)c(Cl)c2)C1=N,.,59*,-6,41*,4,.
CCCCC(=O)N(C)c1c(CC)nc2c(OCc3cc(Cl)cc(Cl)c3)cccn12,0,.,.,1,.,5
O=C(Nc1cccc(-c2csc(Nc3ccc(Cl)cc3)n2)c1)c1ccccc1,24,-4,-3,-6,-2,4
O=c1ccn(C2CC(O)C(COC(c3ccccc3)(c3ccccc3)c3ccccc3)O2)c(=O)[nH]1 (centres undefined),2,.,.,.,.,4
CC(=O)Nc1ccc(-c2ccnc3c2CC(C)(C(=O)Nc2cccc(Oc4ccccc4)c2)O3)cc1 (centres undefined),13,.,.,9,.,-3
CCC[C@H]1[C@@H](NC(=O)C2CCC2)CC[C@@]23CCCN2C(=O)CCC[C@@H]13,.,.,.,.,.,3
Cc1ccc(/C=N/Nc2ccc3ccccc3n2)o1,-1,-5,99*,-3,8,-1
CC(C)(C)c1ccc(C(=O)C2CCCN(C(=O)CN3CCCC3=O)C2)cc1 (centres undefined),-9,0,-3,0,-2,2
Cc1c(Cl)cccc1NC(=S)NCCc1ccccn1,0,3,65,4,0,-7
COc1cc(/C=N/NC(=O)CNC(=O)c2ccncc2)ccc1O,2,2,99*,-3,2,0
Oc1ccc(Br)cc1-c1cc(-c2ccccc2)n[nH]1,27,4,-4,-17,-1,1
SMILES,rCAG binder,Rtt109 Vps75,ALR inh,ABHD5-PLIN5 inh,LANA-H2A inh,PRMT1 inh
COc1cccc(CNC(=O)CSCC(=O)Nc2ccc(C)cc2)c1,-5,4,99*,-8,-5,-2
O=C1NC[C@H](CCCCN2CCN(CCc3ccc(O)cc3)C(=O)C2=O)N(CCc2ccc(O)cc2)C1=O,3,.,.,0,.,0
COC(=O)[C@]12C[C@H](CC(=O)NCC34CC5CC(CC(C5)C3)C4)C(=O)N(CCc3ccc(OC)c(OC)c3)C1=C[C@H](C1CCCC1)O[C@@H]2C,5,.,.,.,.,-1
O/N=C/c1cccn1-c1ccc(O)cc1,-2,0,99*,-2,-4,-2
CCc1nnc(NC(=O)Nc2ccc(OC)cc2)s1,24,0,.,-5,2,2
CC(=O)Nc1cncc(-c2cnn(CC(C)C)c2)n1,2,.,.,8,.,0
COC(=O)C(C(=O)OC)[C@H]1C=C[C@@H](C(=O)NS(=O)(=O)c2ccc(C)cc2)N(C(C)=O)C1,10,.,.,.,.,6
Cn1nc(-c2ccc(Cl)cc2)c2cc(C(=O)NCCN3CCOCC3)sc21,-1,9,93*,-9,1,7
O=C(NCCCN1CCOCC1)c1cc(-c2ccc(O)cc2)on1,0,1,98*,-2,0,5
C=CCN1CCc2cc(O)c(O)cc2C(c2ccccc2)C1 (centres undefined),2,3,98*,2,5,-2
O=C(c1cnn(C(=O)c2cccc(S(=O)(=O)N3CCOCC3)c2)c1)c1ccccc1O,2,4,90*,1,3,0
CCc1ccc(OC2=NS(=O)(=O)c3ccccc32)cc1,-1,7,.,9,.,1
CCOCCOC(=O)C(C)Oc1ccc(Oc2ncc(Cl)cc2Cl)cc1 (centres undefined),-10,-3,-86,2,6,-1
O=C(NCc1ccc2c(c1)OCO2)C1CC(=O)N(c2ccc(O)cc2)C1 (centres undefined),-1,12,99*,4,0,3
CCCCc1nn2c(N)c(/C=C3\C=Nc4ccccc43)c(=O)nc2s1,7,1,38,-6,-6,0
c1cncc(Oc2ccc(NCCc3c[nH]c4ccccc34)cc2)c1,12,.,.,.,.,4
Cc1ccccc1CSc1nnc(NC(=O)C2COc3ccccc3O2)s1 (centres undefined),24,4,0,-5,-3,1
O=C(Nc1ccc2nc(-c3ccco3)c(-c3ccco3)nc2c1)NC1CC1,.,-58,.,26*,.,.
COc1cc(/C(C)=N/NC(=O)CSc2nnc(C)s2)ccc1O,0,-3,95*,3,-1,-1
Cc1cc(C)cc(Nc2ncnc3nc[nH]c23)c1,-1,3,30,-3,3,-2
COc1ccc2c(c1)CCCN2C(=O)C1CCCN(S(=O)(=O)c2c(C(C)C)cc(C(C)C)cc2C(C)C)C1 (centres undefined),6,.,.,.,.,0
Cc1ccc(C2Cc3cc(O)c(O)cc3CN2)cc1 (centres undefined),0,.,99*,-1,-3,2
COc1ccc(S(=O)(=O)N2N=C(c3cccc(NS(C)(=O)=O)c3)CC2c2ccco2)cc1 (centres undefined),16,-4,-9,4,6,23*
